The full list was thinned out, with hits kept by preference.
Dicer inh – inhibitors of Dicer pre-microRNA processing, primary screen, biochemical, cat-ELCCA, chemiluminescence; Endoribonuclease Dicer (Homo sapiens), Q9UPY3; 47,000 tested, 6% active; cat-ELCCA pre-miR-21 Dicer processing; hits give high values; AID 1347074, 2019; z-score at 25 µM; in the data active = z-score above about 3, passing the limit was not always enough;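 note: plate controls were vehicle for no effect and no enzyme for full effect; higher signal means more uncleaved substrate so more Dicer inhibition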
Target sequence (Q9UPY3 whole entry, looked up): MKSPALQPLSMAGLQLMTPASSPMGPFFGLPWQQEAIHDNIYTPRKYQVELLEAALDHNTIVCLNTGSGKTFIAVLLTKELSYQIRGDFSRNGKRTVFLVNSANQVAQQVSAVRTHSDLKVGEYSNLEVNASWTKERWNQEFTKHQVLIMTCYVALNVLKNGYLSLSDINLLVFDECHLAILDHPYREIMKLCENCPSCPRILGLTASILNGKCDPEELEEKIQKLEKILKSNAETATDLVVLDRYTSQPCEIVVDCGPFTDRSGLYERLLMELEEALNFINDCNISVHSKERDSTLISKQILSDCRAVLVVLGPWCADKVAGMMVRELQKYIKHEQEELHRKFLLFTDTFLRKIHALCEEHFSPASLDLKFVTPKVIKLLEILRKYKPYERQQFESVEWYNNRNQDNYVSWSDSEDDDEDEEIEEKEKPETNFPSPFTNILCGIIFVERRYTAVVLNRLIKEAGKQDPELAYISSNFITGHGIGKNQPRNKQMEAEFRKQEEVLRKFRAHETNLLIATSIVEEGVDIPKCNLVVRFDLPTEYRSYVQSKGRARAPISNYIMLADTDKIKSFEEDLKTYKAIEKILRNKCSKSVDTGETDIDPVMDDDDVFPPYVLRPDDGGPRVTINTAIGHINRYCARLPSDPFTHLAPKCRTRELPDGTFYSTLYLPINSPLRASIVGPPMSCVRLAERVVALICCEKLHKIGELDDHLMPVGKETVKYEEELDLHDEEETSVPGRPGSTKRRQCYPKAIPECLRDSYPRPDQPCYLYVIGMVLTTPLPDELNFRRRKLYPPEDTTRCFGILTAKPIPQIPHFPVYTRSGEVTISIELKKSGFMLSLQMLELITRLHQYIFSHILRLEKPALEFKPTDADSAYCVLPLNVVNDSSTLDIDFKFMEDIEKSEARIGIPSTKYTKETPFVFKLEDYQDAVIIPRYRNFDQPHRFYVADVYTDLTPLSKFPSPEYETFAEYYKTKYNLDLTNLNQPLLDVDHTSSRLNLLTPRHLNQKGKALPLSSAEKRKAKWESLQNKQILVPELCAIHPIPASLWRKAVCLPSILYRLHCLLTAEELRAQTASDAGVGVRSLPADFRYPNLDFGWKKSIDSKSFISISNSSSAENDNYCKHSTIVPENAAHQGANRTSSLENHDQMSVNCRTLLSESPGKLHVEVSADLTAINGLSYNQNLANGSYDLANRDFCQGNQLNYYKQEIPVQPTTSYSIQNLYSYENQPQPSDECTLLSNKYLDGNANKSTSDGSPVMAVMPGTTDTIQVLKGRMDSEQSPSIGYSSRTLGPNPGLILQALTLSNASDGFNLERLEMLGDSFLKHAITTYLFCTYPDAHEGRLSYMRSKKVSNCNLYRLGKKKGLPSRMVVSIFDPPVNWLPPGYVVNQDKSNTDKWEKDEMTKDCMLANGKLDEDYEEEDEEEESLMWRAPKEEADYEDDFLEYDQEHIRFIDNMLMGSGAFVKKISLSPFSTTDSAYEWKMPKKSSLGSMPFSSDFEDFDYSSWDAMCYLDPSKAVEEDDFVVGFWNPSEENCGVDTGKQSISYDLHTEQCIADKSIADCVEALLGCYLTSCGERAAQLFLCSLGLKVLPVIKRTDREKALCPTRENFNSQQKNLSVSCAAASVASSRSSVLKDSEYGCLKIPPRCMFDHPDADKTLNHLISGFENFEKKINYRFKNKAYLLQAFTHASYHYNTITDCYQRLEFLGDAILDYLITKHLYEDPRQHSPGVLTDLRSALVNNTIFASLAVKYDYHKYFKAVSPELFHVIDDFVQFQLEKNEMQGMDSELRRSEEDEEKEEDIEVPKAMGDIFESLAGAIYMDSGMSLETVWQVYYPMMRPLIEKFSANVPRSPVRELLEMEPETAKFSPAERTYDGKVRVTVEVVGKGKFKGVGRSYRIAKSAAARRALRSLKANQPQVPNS
The depositor's hits bear a star.

SMILES	Dicer inh
CC1(C)CC(=O)C2=C(C1)NC1=C(C(=O)c3ccccc31)C2c1cccc(O)c1 (configuration not stated)	2.5
CC1(C)OC(=O)C(=Cc2ccc[nH]2)C(=O)O1	1.2
CCOc1cccc(C2c3c(oc4ccccc4c3=O)C(=O)N2c2ccc(C)cn2)c1 (configuration not stated)	-0.32
O=C(O)c1nccnc1C(=O)NCc1csc2ccccc12	1.4
NCCCC(=O)N1c2ccccc2Sc2ccccc21	5.5*
CCOC(=O)Cn1c(C)nc2ccccc21	4.7*
CCCCN1C(=O)C2(/C(=C(/O)c3ccc(C)cc3)C(=O)C(=O)N2CCCN(C)C)c2ccccc21 (configuration not stated)	1.8
Cc1cc2nccc(-c3ccc(Cl)cc3)n2n1	1.4
CCOC(=O)c1sc(/S(C)=N/S(=O)(=O)c2ccccc2)c2c1CCC=C2 (configuration not stated)	-0.69
CCOC(=O)C(=CNc1ccc(-c2nnc(C(F)(F)F)o2)cc1C)C(=O)OCC	-1.4
CN1CCN(C(c2cccs2)c2ccc3cccnc3c2O)CC1 (configuration not stated)	0.94
O=C1C2C3c4ccccc4C(c4ccccc43)C2C(=O)N1c1ccccc1 (configuration not stated)	2.9
c1ccc(-c2nn3c4cc(N5CCOCC5)ccc4nc3c3ccccc23)cc1	6.1*
Cc1ccc(-c2nnc(-c3cccs3)o2)cc1	2.9
COCCCN=C(Nc1ccc(Br)cc1C)SC	1.9
CCc1ccc(CN2CCC(N3CCN(CCO)CC3)CC2)cc1	0.59
NC(=O)CSc1nnnn1-c1ccccc1	4.9*
CCOC(=O)c1cc(NC(=O)c2cc3ccccc3oc2=O)sc1CC	-0.75
COc1ccc(N2C(=O)C3C4C(C)=CC(C)(C3C2=O)C2C(=O)N(c3ccc(OC)cc3)C(=O)C42)cc1 (configuration not stated)	0.79
COc1ccc(Cc2nnc(SCCC(=O)O)o2)cc1	-0.58
COc1ccccc1-c1coc2cc(OC(=O)c3ccc(Cl)cc3)ccc2c1=O	-0.87
Nc1c(C(=O)NNC(=S)NCc2ccccc2)oc2nc(-c3ccc(Cl)cc3)cc(-c3ccccc3)c12	-0.19
COc1ccc(OC)c(CN2CCN(C3CCCCC3)CC2)c1	3.1*
CCCC(NC(=O)c1ccco1)C(=O)O (configuration not stated)	2.2
CCS(=O)(=O)Nc1cc2c(C(=O)O)c(C)n(S(=O)(=O)CC)c2cc1OC	-2
SMILES	Dicer inh
COc1ccc(C(c2c[nH]c3ccccc23)c2c[nH]c3ccccc23)cc1OC	-0.04
CNC(=O)c1cccc2cccc(Sc3ccccc3C(=O)O)c12	25*
O=[N+]([O-])c1cccnc1Sc1ccccn1	-1.8
Cc1ccc(C(=O)NNc2ncnc3cc(-c4ccc(C(C)(C)C)cc4)sc23)cc1	6.2*
CC1C/C(=N\Nc2cc(Cl)cc(Cl)c2)c2cc(Cl)ccc2S1 (configuration not stated)	1.4
Cc1cccc(Nc2cc(C)nc3ncnn23)c1	-0.22
NN=C1c2cc([N+](=O)[O-])ccc2-c2ccc([N+](=O)[O-])cc21	-0.66
COc1ccc(N2CCN(CC(O)COC3C4(C)CCC(C4)C3(C)C)CC2)cc1 (configuration not stated)	2.1
CCCNC(=O)NNC(=O)C(C)n1nnc(N2CCOCC2)n1 (configuration not stated)	1.1
Cc1ccc(-c2nc3ccccc3[nH]2)cc1	0.21
Cc1nn(C)c(-n2ncc(C#N)c2N)c1[N+](=O)[O-]	-0.46
Oc1ccccc1-c1nc(/C=C/c2ccccc2Cl)no1	13
CCOc1ccc(N2C(=O)CC(Sc3nc(C)c(CC)c(C)c3C#N)C2=O)cc1 (configuration not stated)	3.4*
CC(=O)COc1nc2c(c(-c3ccc(Cl)cc3)c1C#N)CCc1ccccc1-2	3.2*
O=C(c1nn2c(C(F)(F)F)cc(-c3ccccc3)nc2c1Br)N1CCOCC1	-0.52
CC1CCCC(N2CCN(Cc3ccc(Cl)cc3)CC2)C1 (configuration not stated)	0.84
COc1ccc(CN2C(=O)c3oc4ccc(C)cc4c(=O)c3C2c2ccc(O)c(OC)c2)cc1 (configuration not stated)	-0.31
C=CCNC(=O)c1c(NC(=O)c2ccco2)sc2c1CCC(C(C)(C)C)C2 (configuration not stated)	-1.4
CCn1c(SCC(=O)O)nc2cc(Cl)ccc21	0.05
C=CCOC(=O)C1=C(C)NC2=C(C(=O)CC(C)(C)C2)C1c1ccc(OC(C)=O)cc1 (configuration not stated)	-0.25
COc1nc(NS(=O)(=O)c2ccc(C)cc2)nc(C)c1Cl	-0.17
O=C(O)CN1C(=O)Nc2ccc(Br)cc2C1c1ccccc1 (configuration not stated)	-0.49
Cc1nn(C)c(N/N=C/c2c(Cl)cccc2Cl)c1[N+](=O)[O-]	2.1
N/C(=N\S(=O)(=O)c1ccc(Cl)cc1)N1CCSCC1	3.6*
Cc1ccc(C(=O)CC2(O)C(=O)N(Cc3ccccc3)c3ccc(Cl)cc32)cc1 (configuration not stated)	0.64
SMILES	Dicer inh
Cc1nn(-c2ccccc2)nc1C(=O)Oc1c(Cl)cccc1Cl	0.36
O=[N+]([O-])c1ccc(N2CCCCC2)c(C(F)(F)F)c1	-0.61
O=C1CC(N2CCN(c3ccccc3)CC2)C=C1Nc1ccc(Cl)cc1 (configuration not stated)	1.9
O=C1CCCC2=C1C(c1cccc(O)c1)n1ncnc1N2 (configuration not stated)	0.53
Nc1nc(-c2ccncc2)nc2sc3c(c12)CCCCC3	4.1*
Cc1csc2sc(/C=C(\C#N)S(C)(=O)=O)c(C)c12	0.16
Cc1cc(C)c(N=C(NN)N(C)C)cc1C	-1.2
O=C(CN1C(=O)/C(=C\c2ccc(F)cc2)N=C1c1ccccc1)c1ccco1	3.8*
Cc1ccc(CNc2ccc(N3CCOCC3)c(Cl)c2)s1	1.4
Cn1c(=O)c2c(nc(Sc3ccccc3)n2Cc2ccc(Cl)cc2Cl)n(C)c1=O	1.3
COc1ccccc1-c1nc2ccccc2c(=O)o1	-1.8
O=C(O)c1cccc2cccc(Sc3cccc4cccc(CO)c34)c12	-0.86
Cc1cc(Nc2ccccc2Cl)c2ccccc2n1	-0.1
Cc1nn(-c2ccccc2)nc1C(=O)ONC(=O)Cc1ccccc1	3
CCOC(=O)c1sc(NC(=O)C(C)(C)C)c(C(=O)OCC)c1C	0.97
CS(=O)(=O)c1sc(C#N)c2c1C(=O)CCC2	0.08
COC(=O)c1sccc1Oc1ccc(C(F)(F)F)cc1NS(=O)(=O)c1cccc(Cl)c1C	1.3
C#CCN1C(=O)C(O)(CC(=O)c2ccco2)c2cc(Br)ccc21 (configuration not stated)	2.1
Nc1c(-c2ccc3ccccc3n2)c2ccc([N+](=O)[O-])cc2c(=O)n1Cc1ccccc1	-1.1
Cc1nn2c(c1-c1ccccc1)N=C(c1ccco1)CC2c1ccco1 (configuration not stated)	3.3*
